Test results taken from PubChem BioAssay (NCATS).
Values joined by “and” are separate entries in the source; they are usually repeats but may differ in a detail not shown here. Identical values can stand only once. Results filed as inconclusive are left out. Some structures have more than one record in an assay (separate samples or runs), and their calls can disagree. Active and inactive are the calls of the source. Unless noted, calls follow the shape of the dose curve; as a rule, active = well fitted curve in the direction sought with a large enough effect; inconclusive = small, poorly fitted or top-dose-only effect, or another doubt; inactive = no such curve, though single readings can be large; an effect the other way counts as inactive or inconclusive.

Columns and labels:
[1] = target: Cytochrome P450 1A2 (Homo sapiens) (UniProt P05177); assay: p450-cyp1a2 (AID 410; calls by dose curve; also: potency is read from the fitted curve at half-maximal effect;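 as to activity change, negative = inhibition: -100% = full effect of reference inhibitor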)
Summary of the method: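 Luminescent readout of luciferin formed from Luciferin-ME by human CYP1A2; data normalized against complete inhibition by 57 uM furafylline. Enzyme 20nM, substrate 100uM at Km, 100mM KPO4 buffer, 60 min reaction at room temperature.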

[2] = target: Glucocorticoid receptor (Homo sapiens) (UniProt P04150); assay: GR-GFP Redistribution (AID 450;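 active = compounds whose dose series gives a full or clear partial fitted curve of increased nuclear translocation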; also: potency is read from the fitted curve at half-maximal effect); conditions: U2OS GR-GFP nuclear translocation, laser cytometry, 2 h
[3] = target: Cytochrome P450 3A4 (Homo sapiens) (UniProt P08684); assay: qHTS Assay for Inhibitors and Substrates of Cytochrome P450 3A4 (AID 884); also: nearly all actives have a fitted effect of over 50% in size; also: potency is read from the fitted curve at half-maximal effect; as to activity change, negative = inhibition: % is scaled to controls: 0 for no effect and ±100 for the full control effect
Summary of the method: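 20 nM human CYP3A4 with 25 uM Luciferin-PPXE (at KM) in 200 mM KPO4, preincubated 10 min with compound; NADPH regeneration started a 60 min RT reaction. Luciferin detected by luminescence, normalized to 57 uM ketoconazole as full inhibition.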

[4] = target: Cytochrome P450 2D6 (Homo sapiens) (UniProt P10635); assay: qHTS Assay for Inhibitors and Substrates of Cytochrome P450 2D6 (AID 891); also: nearly all actives have a fitted effect of over 60% in size; also: potency is read from the fitted curve at half-maximal effect;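 as to activity change, negative = inhibition: luciferin methyl ether substrate demethylated by CYP2D6 with NADPH regeneration; % is scaled to controls: 0 for no effect and ±100 for the full control effect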
Summary of the method: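 Human CYP2D6 (5 nM) with 30 uM Luciferin-ME EGE (at Km) in 100 mM KPO4, compound preincubated 10 min, then NADPH regeneration system for 60 min at room temperature. Luciferin read by luminescence; normalized to 1.43 uM quinidine.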

[5] = Confirmation and Secondary Assay for Modulators of Hemoglobin Beta Chain Splicing at IVS2 654 locus (AID 910);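 also: HeLa cells stably carrying EGFP split by mutant beta-globin IVS2-654 intron; % of control where 0% means no effect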
Summary of the method: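 HeLa cells stably expressing EGFP interrupted by β-globin IVS2-654 intron, seeded overnight in Opti-MEM/2% FCS, then treated 2 days at 37 °C. Restored splicing read as total peak GFP intensity per well by laser scanning cytometry (488 nm excitation, 500–520 nm emission); 500 nM antisense PNA as control.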

[6] = Confirmation and Secondary Assay for Modulators of Hemoglobin Beta Chain Splicing at IVS2 705 locus (AID 930);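 also: HeLa cells stably expressing the EGFP-705 splicing reporter; GFP fluorescence per well restored by corrected splicing of the IVS2-705 intron in EGFP; % of control where 0% means no effect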
Summary of the method: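 HeLa cells stably carrying EGFP interrupted by mutant beta-globin intron 2 (IVS2-705) treated 2 days at 37C with compound; 500 nM antisense PNA as control. Correct splicing read as total peak GFP intensity per well by laser-scanning cytometry.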

[7] = target: DNA dC->dU-editing enzyme APOBEC-3G (Homo sapiens) (UniProt Q9HC16); assay: qHTS for inhibitors of Vif-A3G interactions: Validation (AID 588379); also: 0% is about no effect
Summary of the method: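 HeLa cells stably expressing Vif and A3G-eYFP, 700 cells/well, incubated overnight at 37 deg C, then exposed to compound overnight at 37 deg C. Inhibition of Vif-mediated degradation read as increased yellow fluorescence (Ex 488/Em 500-530) by laser-scanning cytometry.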

[8] = Stat Signaling Pathway (AID 446; active = well fitted curve in either direction with a large enough effect, not every such curve was filed as active;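 also: ME-180 cervical cancer cells given 40 pM IL-6 alongside compound; SIE-controlled beta-lactamase reporter measured as 460/530 nm FRET emission ratio; % is scaled to controls: 0 for no effect and ±100 for the full control effect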)
Summary of the method: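 Reporter line: ME-180 cervical carcinoma, SIE-beta-lactamase. Treatment: compound with 40 pM IL-6, 5 hrs, 37 C, in low-serum OPTI-MEM with 10 mM HEPES pH 7.3. Detection: 460/530 nm fluorescence.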

[9] = target: 3',5'-cyclic-AMP phosphodiesterase 4B (Homo sapiens) (UniProt Q07343); assay: qHTS Assay for Inhibitors of PDE-IV (AID 607; active = well fitted activation curve with a large enough effect in the main read-out, with a control signal flat, not every such curve was filed as active; also: % of control where 0% means no effect)
Summary of the method: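 Cell-based read-out of cAMP via a modified cyclic nucleotide-gated channel and membrane potential dye (535/590 nm) in HEK293 cells expressing PDE4 endogenously. Compounds tested up to 22.9 uM final; 100 uM RO 20-1724 reference.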

[10] = target: Cytochrome P450 3A4 (Homo sapiens) (UniProt P08684); assay: qHTS Assay for Activators of Cytochrome P450 3A4 (AID 885); also: nearly all actives have a fitted effect of over 65% in size
Summary of the method: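 Signal was normalized against complete inhibition by 57 uM ketoconazole. The reaction used 20nM CYP3A4 with 25uM Luciferin-PPXE, 10-min compound preincubation and a 60-min NADPH-supported step at RT.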

[11] = S16 Schwann cell PMP22 intronic element beta-lactamase assay (AID 624044; calls by dose curve;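 also: 0% = DMSO and -100% = potassium clavulanate positive control; nearly all actives have a fitted effect of over 15% in size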)
Summary of the method: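 Rat S16 Schwann cells with beta-Lac driven by a PMP22 intronic element, compound-treated 24 h at 37 °C. LiveBLAzer FRET B/G read: 460 nm normalized to potassium clavulanate vs DMSO; 535 nm FRET as viability; concentration-effect curves classified.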

7G8 = assay: qHTS profiling for inhibitors of Plasmodium falciparum proliferation (AID 504749); also: nearly all actives have a fitted effect of over 60% in size; also: potency is read from the fitted curve at half-maximal effect; conditions: P. falciparum in erythrocytes, SYBR Green DNA, 72 h; series mostly up to 12.8 µM
Summary of the method: (§1)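 P. falciparum-infected erythrocytes (0.3% parasitemia, 2.5% hematocrit) incubated with compound 72 h at 37 C, 5% CO2. Parasite DNA detected by SYBR Green after lysis, overnight at room temperature; normalised to 0.29 uM artemisinin and DMSO.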

CP215 = assay: as above; conditions: P. falciparum in erythrocytes, SYBR Green DNA, 72 h; series mostly up to 12.8 µM
Summary of the method: as §1

[12] = NFAT Signaling Pathway (AID 444; active = well fitted curve in either direction with a large enough effect, not every such curve was filed as active;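 also: carbachol stimulus at about its EC50 of 1 µM final; % is scaled to controls: 0 for no effect and ±100 for the full control effect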); conditions: Jurkat NFAT-bla M1, carbachol, beta-lactamase ratio, 5 h; at 17.2 µM (top of the series) unless noted
Summary of the method: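 Jurkat cells with NFAT-driven β-lactamase reporter and co-expressed M1 receptor, stimulated with carbachol (final 1 uM, ~EC50), compound titration, 5 h at 37 °C. CCF4 loaded 1 h at RT; 460/530 nm ratio gave %activity and AC50.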

DFO2036 = assay: qHTS profiling for inhibitors of Plasmodium falciparum proliferation (AID 504749); also: nearly all actives have a fitted effect of over 60% in size; also: potency is read from the fitted curve at half-maximal effect; conditions: P. falciparum in erythrocytes, SYBR Green DNA, 72 h; series mostly up to 12.8 µM
Summary of the method: as §1

DIV14 = assay: as above; conditions: P. falciparum in erythrocytes, SYBR Green DNA, 72 h; series mostly up to 12.8 µM
Summary of the method: as §1

GB4 = assay: as above; conditions: P. falciparum in erythrocytes, SYBR Green DNA, 72 h; series mostly up to 12.8 µM
Summary of the method: as §1

W2 = assay: as above; conditions: P. falciparum in erythrocytes, SYBR Green DNA, 72 h; series mostly up to 12.8 µM
Summary of the method: as §1

ICS = assay: as above; conditions: P. falciparum in erythrocytes, SYBR Green DNA, 72 h; series mostly up to 12.8 µM
Summary of the method: as §1

DIV17 = assay: as above; conditions: P. falciparum in erythrocytes, SYBR Green DNA, 72 h; series mostly up to 12.8 µM
Summary of the method: as §1

Sequence of Glucocorticoid receptor (Homo sapiens) (P04150 whole entry, looked up): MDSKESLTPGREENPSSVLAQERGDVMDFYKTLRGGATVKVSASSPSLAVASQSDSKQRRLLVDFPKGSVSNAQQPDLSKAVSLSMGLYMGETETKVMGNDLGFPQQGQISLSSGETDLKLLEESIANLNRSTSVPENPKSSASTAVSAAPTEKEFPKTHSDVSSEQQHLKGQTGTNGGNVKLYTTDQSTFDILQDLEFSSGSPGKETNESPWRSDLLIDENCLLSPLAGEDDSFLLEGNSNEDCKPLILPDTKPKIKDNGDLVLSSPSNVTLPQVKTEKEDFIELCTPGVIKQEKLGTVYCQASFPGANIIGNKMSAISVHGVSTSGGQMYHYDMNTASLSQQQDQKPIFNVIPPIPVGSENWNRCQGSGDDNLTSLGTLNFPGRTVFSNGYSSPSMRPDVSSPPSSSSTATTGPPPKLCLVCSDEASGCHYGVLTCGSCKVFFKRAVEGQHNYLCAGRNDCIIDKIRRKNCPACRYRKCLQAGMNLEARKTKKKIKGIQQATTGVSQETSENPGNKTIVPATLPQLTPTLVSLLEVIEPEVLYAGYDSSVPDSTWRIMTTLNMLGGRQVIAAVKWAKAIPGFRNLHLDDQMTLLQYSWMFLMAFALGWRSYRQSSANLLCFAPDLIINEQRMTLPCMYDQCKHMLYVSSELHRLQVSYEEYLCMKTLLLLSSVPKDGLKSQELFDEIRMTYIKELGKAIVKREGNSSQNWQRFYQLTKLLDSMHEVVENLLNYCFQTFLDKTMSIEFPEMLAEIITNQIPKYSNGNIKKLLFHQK
Sequence of 3',5'-cyclic-AMP phosphodiesterase 4B (Homo sapiens) (Q07343 whole entry, looked up): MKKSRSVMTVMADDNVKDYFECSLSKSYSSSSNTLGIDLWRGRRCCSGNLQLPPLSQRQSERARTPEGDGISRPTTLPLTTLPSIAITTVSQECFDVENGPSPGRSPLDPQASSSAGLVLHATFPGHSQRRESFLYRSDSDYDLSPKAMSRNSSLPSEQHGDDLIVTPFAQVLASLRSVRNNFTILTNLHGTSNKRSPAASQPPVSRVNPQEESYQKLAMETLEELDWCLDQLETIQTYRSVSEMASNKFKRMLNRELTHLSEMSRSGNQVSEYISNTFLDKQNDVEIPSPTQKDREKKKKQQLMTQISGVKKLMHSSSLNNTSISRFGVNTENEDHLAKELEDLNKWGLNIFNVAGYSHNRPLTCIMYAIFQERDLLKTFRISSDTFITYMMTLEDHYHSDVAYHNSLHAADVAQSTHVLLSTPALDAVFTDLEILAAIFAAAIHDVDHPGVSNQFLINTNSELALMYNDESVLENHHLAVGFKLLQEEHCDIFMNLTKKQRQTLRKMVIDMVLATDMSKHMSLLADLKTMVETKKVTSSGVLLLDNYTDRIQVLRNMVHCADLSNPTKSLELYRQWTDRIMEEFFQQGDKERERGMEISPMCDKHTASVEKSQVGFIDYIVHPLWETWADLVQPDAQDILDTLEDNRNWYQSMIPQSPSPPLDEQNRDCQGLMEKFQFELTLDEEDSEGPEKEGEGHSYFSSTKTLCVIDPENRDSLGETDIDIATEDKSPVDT
Sequence of DNA dC->dU-editing enzyme APOBEC-3G (Homo sapiens) (Q9HC16 whole entry, looked up): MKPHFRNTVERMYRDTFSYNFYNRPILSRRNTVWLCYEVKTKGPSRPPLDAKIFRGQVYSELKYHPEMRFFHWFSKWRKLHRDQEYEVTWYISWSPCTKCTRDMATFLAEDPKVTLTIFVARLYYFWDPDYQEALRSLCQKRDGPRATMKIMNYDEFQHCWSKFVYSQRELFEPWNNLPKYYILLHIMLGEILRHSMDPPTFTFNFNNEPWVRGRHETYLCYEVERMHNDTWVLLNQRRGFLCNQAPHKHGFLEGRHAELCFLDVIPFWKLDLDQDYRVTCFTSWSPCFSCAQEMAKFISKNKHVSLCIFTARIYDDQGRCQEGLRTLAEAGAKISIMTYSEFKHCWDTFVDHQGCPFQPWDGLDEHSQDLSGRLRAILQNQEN
Sequence of Cytochrome P450 3A4 (Homo sapiens) (P08684 whole entry, looked up): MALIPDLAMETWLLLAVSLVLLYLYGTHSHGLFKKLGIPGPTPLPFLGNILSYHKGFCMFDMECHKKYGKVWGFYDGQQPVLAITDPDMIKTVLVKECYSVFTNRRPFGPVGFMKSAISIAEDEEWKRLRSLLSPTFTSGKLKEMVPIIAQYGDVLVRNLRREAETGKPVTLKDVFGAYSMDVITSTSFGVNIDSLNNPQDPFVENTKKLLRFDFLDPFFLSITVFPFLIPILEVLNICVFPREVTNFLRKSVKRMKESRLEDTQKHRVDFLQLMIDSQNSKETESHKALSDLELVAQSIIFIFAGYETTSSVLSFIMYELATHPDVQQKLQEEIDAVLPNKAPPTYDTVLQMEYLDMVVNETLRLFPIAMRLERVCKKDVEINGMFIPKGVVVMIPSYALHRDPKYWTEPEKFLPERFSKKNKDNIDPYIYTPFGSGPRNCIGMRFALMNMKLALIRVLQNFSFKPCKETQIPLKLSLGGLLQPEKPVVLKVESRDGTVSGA
Sequence of Cytochrome P450 1A2 (Homo sapiens) (P05177 whole entry, looked up): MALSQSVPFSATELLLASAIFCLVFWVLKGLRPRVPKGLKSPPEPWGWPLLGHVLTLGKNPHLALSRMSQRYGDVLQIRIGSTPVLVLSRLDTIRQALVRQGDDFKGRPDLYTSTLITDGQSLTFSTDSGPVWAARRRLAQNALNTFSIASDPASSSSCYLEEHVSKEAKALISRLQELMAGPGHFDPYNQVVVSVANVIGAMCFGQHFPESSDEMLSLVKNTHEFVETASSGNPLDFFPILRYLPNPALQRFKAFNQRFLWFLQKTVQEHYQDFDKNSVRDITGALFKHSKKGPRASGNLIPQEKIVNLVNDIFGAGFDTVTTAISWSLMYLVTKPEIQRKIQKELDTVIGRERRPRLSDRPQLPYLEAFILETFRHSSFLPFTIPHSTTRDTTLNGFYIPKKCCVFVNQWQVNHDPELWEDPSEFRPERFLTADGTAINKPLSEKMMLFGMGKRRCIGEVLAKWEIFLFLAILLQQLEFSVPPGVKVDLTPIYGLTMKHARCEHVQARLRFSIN
Sequence of Cytochrome P450 2D6 (Homo sapiens) (P10635 whole entry, looked up): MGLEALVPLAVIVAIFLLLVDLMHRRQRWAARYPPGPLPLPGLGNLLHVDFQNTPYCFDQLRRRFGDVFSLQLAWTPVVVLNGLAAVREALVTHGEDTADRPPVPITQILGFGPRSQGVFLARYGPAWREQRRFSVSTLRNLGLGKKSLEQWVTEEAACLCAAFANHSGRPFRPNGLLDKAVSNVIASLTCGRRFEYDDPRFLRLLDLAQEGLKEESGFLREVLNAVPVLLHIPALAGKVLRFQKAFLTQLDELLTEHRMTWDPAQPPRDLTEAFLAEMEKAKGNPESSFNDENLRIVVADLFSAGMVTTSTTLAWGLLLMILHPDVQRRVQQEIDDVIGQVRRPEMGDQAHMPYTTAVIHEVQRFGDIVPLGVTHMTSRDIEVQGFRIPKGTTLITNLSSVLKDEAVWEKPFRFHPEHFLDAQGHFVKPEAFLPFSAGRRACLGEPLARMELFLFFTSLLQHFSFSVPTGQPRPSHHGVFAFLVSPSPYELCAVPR

COc1cc2ccc(=O)oc2c(O)c1O
active: Potency [1] 12.6 µM
inactive: Potency [2] > 46 µM | Potency [3] | Potency [4] | Potency [5] | Potency [6] | outcome [7]

CN1[C@H](CC(=O)c2ccccc2)CCC[C@H]1C[C@@H](O)c1ccccc1
inactive: Potency [3] | outcome [7]
active: Potency [1] 31.6 µM

COc1ccc2c(c1)N(C[C@@H](C)CN(C)C)c1ccccc1S2
inactive: outcome [8] | outcome [9] | Potency [10] | Potency [11] | Potency (CP215)
active: Potency [4] 0.0631 µM | Potency (7G8) 3.55 µM

CC(=O)/C(C)=N\O
inactive: activity change, negative = inhibition [12] 4.19% [at 38 µM] | outcome [8] | outcome [9] | outcome [7]
7.38 µM (active) and > 46 µM (inactive): Potency [2]

CC(=O)O[C@H]1C[C@@]2(C)[C@H](C[C@@H](O)[C@H]3[C@@]4(C)CC[C@@H](O)[C@@H](C)[C@H]4CC[C@@]32C)C1=C(CCC=C(C)C)C(=O)O
inactive: activity change, negative = inhibition [12] -11.2% | outcome [8] | Potency [2] > 20.6 µM | outcome [9] | Potency (CP215) | Potency (DFO2036) | Potency (DIV14) | Potency (GB4) | Potency (W2)

CC/C=C\C[C@H]1C(=O)CC[C@@H]1CC(=O)O
inactive: Potency [2] > 46 µM | outcome [9] | Potency [3] | Potency [4] | outcome [7]

CN1CCO[C@H](c2ccccc2)c2ccccc2C1
active: Potency (W2) 2.03 µM
inactive: outcome [8] | Potency [11] | Potency (7G8) | Potency (CP215) | Potency (ICS)

C/C(=C\CNc1ncnc2nc[nH]c12)CO
inactive: Potency [2] > 46 µM | outcome [9] | Potency [3] | Potency [4] | outcome [7]

COC(=O)[C@@H]1[C@@H]2C[C@H]3c4[nH]c5cc(OC)ccc5c4CCN3C[C@@H]2C[C@H](OC(=O)/C=C\c2cc(OC)c(OC)c(OC)c2)[C@H]1OC
inactive: activity change, negative = inhibition [12] 0.402% | outcome [8] | Potency [2] > 20.6 µM | outcome [9] | Potency [11]
active: Potency (7G8) 3.16 µM | Potency (DIV14) 5.73 µM | Potency (GB4) 5.1 µM | Potency (ICS) 4.47 µM | Potency (W2) 1.81 µM

C[C@@]12CCC(=O)C[C@@H]1CC(=O)[C@H]1[C@H]3CCC[C@]3(C)C(=O)C[C@@H]12 (tested in a mixture with another compound)
inactive: activity change, negative = inhibition [12] -7.43% | outcome [8] | Potency [2] > 20.6 µM | outcome [9]

NCCC(=O)N[C@@H](Cc1cnc[nH]1)C(=O)O
inactive: Potency [1] | outcome [9] | Potency [3] | Potency [4] | outcome [7]

Nc1ncnc2c1nc(Br)n2[C@H]1O[C@H]2COP(=O)(O)O[C@H]2[C@@H]1O
inactive: Potency [2] > 46 µM | outcome [7]

CCN1CCC[C@@H](OC(=O)C(c2ccccc2)c2ccccc2)C1
inactive: outcome [8] | Potency [2] > 20.6 µM | Potency [10] | Potency [11] | Potency (DFO2036)
active: activity change, negative = inhibition [12] -80.8% | Potency (W2) 1.44 µM

CC1(C)S[C@@H]2[C@H](NC(=O)COc3ccccc3)C(=O)N2[C@H]1C(=O)O (tested in a mixture with another compound)
inactive: activity change, negative = inhibition [12] -7.06% | outcome [8] | outcome [9]

CC1=C(C(=O)O)N2C(=O)[C@@H](NC(=O)[C@@H](N)c3ccc(O)cc3)[C@@H]2SC1
inactive: activity change, negative = inhibition [12] -8.2% | outcome [8] | Potency [2] > 20.6 µM | Potency [11] | Potency (7G8) | Potency (CP215) | Potency (DFO2036) | Potency (DIV14) | Potency (DIV17) | Potency (GB4) | Potency (ICS) | Potency (W2)

COc1ccc(-c2cc(=O)c3c(O)cc(O)cc3o2)cc1
active: Potency [3] 2.51 µM and 7.94 µM and 3.16 µM
inactive: outcome [9] | Potency [10] | Potency [5] | Potency [6] | outcome [7]

CCCCC[C@H](O)/C=C\[C@@H]1[C@H](O)CC(=O)[C@@H]1CCCCCCC(=O)O
inactive: activity change, negative = inhibition [12] -1.09% | outcome [8] | Potency [2] > 20.6 µM | Potency (CP215) | Potency (DFO2036)
active: Potency (ICS) 3.55 µM

CC1(C)[C@@H](OC(=O)CCC(=O)O)CC[C@@]2(C)[C@H]1CC[C@@]1(C)[C@H]2C(=O)C=C2[C@H]3C[C@](C)(C(=O)O)CC[C@]3(C)CC[C@@]21C
inactive: outcome [8] | Potency [2] > 20.6 µM | outcome [9] | Potency (7G8) | Potency (CP215) | Potency (DIV14) | Potency (DIV17) | Potency (GB4) | Potency (ICS) | Potency (W2)

Cc1cn([C@@H]2C[C@H](N=[N+]=N)[C@H](CO)O2)c(=O)[nH]c1=O
inactive: activity change, negative = inhibition [12] -2.1% | outcome [8] | Potency [2] > 20.6 µM | outcome [9]

CCCCC[C@H](O)/C=C\[C@H]1[C@H](C/C=C\CCCC(=O)O)[C@@H](O)C[C@H]1O (tested in a mixture with another compound)
inactive: activity change, negative = inhibition [12] 11.1% | outcome [8] | outcome [9] | Potency (7G8) | Potency (CP215) | Potency (DIV14) | Potency (DIV17) | Potency (GB4) | Potency (ICS) | Potency (W2)

Nc1ncn([C@H]2O[C@@H](CO)[C@@H](O)[C@@H]2O)c(=O)n1
inactive: activity change, negative = inhibition [12] -16.5% | Potency [2] > 20.6 µM | outcome [9]

COC(=O)C1=C(C)NC(C)=C(C(=O)OCCN(C)Cc2ccccc2)[C@H]1c1cccc([N+](=O)[O-])c1
inactive: outcome [8] | Potency [2] > 20.6 µM | outcome [9]
